Bioassay records deposited in PubChem BioAssay by National Center for Advancing Translational Sciences (NCATS).
Sm TGR block = qHTS Assay for the Inhibitors of Schistosoma Mansoni Peroxiredoxins; AID 485364, 2010; purified TGR, DTNB reduction, TNB absorbance 405 nm; Schistosoma mansoni thioredoxin glutathione reductase (TGR), Q962Y6; actives 3% (n = 360,000); Potency, µM (doses to about 114 µM), without a hit: at the top dose activity change, negative = inhibition, hits mostly inhibitors; active = well fitted inhibition curve with a large enough effect; inconclusive = small, poorly fitted or top-dose-only effect; inactive = no such curve, though single readings can be large or run the other way; also: potency is read from the fitted curve at half-maximal effect; % is scaled to controls: 0 for no effect and ±100 for the full control effect; nearly all actives have a fitted effect of over 60% in size
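Kinetic colorimetric format: TGR-catalysed, NADPH-driven DTNB reduction monitored via TNB absorbance. Enzyme dispensed at 20 nM; compound exposure 15 min at room temperature before reaction start.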
FMDV inh = High Throughput Screening for Foot and Mouth Disease Virus Antivirals. FMDV antiviral cell-based qHTS. Potency, µM (highest dose often 57.9 µM), for the others: at the top dose activity change, negative = inhibition, most hits filed as inhibitors. actives 1.2% (n = 410,000); calls by dose curve; tested in HEK293T cells; also: read-out not given here; potency is read from the fitted curve at half-maximal effect; % is scaled to controls: 0 for no effect and ±100 for the full control effect; nearly all actives have a fitted effect of over 45% in size
Shiga toxin inh = A qHTS for Small Molecule Inhibitors of Shiga Toxin; Vero cells, Shiga toxin protein synthesis inhibition reporter; inhibition, % at 38.7 µM; actives 9.2% (n = 290,000); AID 2315, 2010; in the data active = inhibition mostly above about 28%, no sharp cut-off; inactive = mostly below about 43%; also: 0% is about no effect
Cycloheximide cs = Cycloheximide Counterscreen for Small Molecule Inhibitors of Shiga Toxin; cell reporter, cycloheximide protein synthesis inhibition counterscreen; max response, %; actives 12% (n = 300,000); in the data active = max response mostly above about 13%, no sharp cut-off; inactive = mostly below about 14%; also: read at 38.3 µM for the half of the compounds with a filed dose; 0% is about no effect
* = called active by the depositor. Most compounds without a hit are left out; they make up all but 12% or so of the library.

`CC(=O)Nc1ccc2c(c1)Cc1c(F)cccc1-2` gave FMDV inh 98.1%.
For CC1CCN(Cc2nc(-c3ccccc3)no2)CC1 the results were Sm TGR block 0.6%, FMDV inh 14.6%, Shiga toxin inh 25.0 and Cycloheximide cs 23.1*.
For COc1ccc(NC(=O)C2CCCN(S(=O)(=O)c3ccc(C)cc3)C2)cc1OC (stereo not given) the results were Sm TGR block -3.6%, FMDV inh 22.4µM*, Shiga toxin inh -3.8 and Cycloheximide cs -1.8.
`Nc1ccc(N=Nc2ccccc2)c2cccnc12` gave Sm TGR block inconclusive, FMDV inh 37.1%, Shiga toxin inh 89.9* and Cycloheximide cs 47.9*.
Screening COc1ccc(C=C2CCc3ccccc3C2=O)cc1 returned FMDV inh -71.1%.
`CCNc1ccc(Br)cc(C(=O)/C=C/c2ccc3c(c2)OCO3)c1=O` gave Sm TGR block inconclusive, FMDV inh inconclusive, Shiga toxin inh 14.7 and Cycloheximide cs 12.9.
Screening Cc1ccc(C(=O)NC(=S)Nc2ccc(-c3ccc(CO)o3)cc2)cc1 returned Sm TGR block inconclusive, FMDV inh -3.1%, Shiga toxin inh 50.7 and Cycloheximide cs 29.1.
For O=C(Nc1nc(-c2ccccc2)cs1)C1COc2ccccc2O1 (stereo not given) the results were Sm TGR block 1.2%, FMDV inh -13.4%, Shiga toxin inh 60.2 and Cycloheximide cs 7.8.
`COc1cccc(C2C(C(=O)Nc3cccnc3)=C(C)Nc3nc(SCc4ccccc4)nn32)c1` (stereo not given) gave Sm TGR block -0.5% and FMDV inh -14.5%.
`COc1ccc(Oc2ncnc3sccc23)cc1` gave Sm TGR block -8.9%, FMDV inh 35.5%, Shiga toxin inh 65.7* and Cycloheximide cs 41.8*.
Screening Cc1ccc2c(CC(=O)Nc3ccc(S(=O)(=O)N4CCCCC4C)cc3)coc2c1 (stereo not given) returned Sm TGR block -0.3% and FMDV inh 13.9%.
`COc1ccc(/C(N)=N/OC(=O)Cc2ccc(OC)c(OC)c2)cc1` gave Sm TGR block -4.2%, Shiga toxin inh 25.9 and Cycloheximide cs 17.8.
`NC(=O)c1sc2nc(-c3cccs3)ccc2c1N` gave Sm TGR block 6.8%, FMDV inh 12.8%, Shiga toxin inh 63.7* and Cycloheximide cs 48.6*.
For CC(C)C(=O)Nc1cccc(-c2nc3ccccc3o2)c1 the results were Sm TGR block -3.9%, FMDV inh 7.6%, Shiga toxin inh 10.9 and Cycloheximide cs 5.1.
Screening CCOC(=O)C1(N(CC)CC)Sc2cc(C)ccc2NC1=O (stereo not given) returned Sm TGR block 12.7%, FMDV inh -16.8%, Shiga toxin inh -2.7 and Cycloheximide cs -3.8.
For O=C(CN1C(=O)S/C(=C\c2ccc(Cl)cc2)C1=O)NCCCn1ccnc1 the results were Sm TGR block -5.3%, FMDV inh -0.9%, Shiga toxin inh 26.0 and Cycloheximide cs 16.6*.
For CC1Cc2cc(S(=O)(=O)NCc3ccc(Cl)cc3)ccc2N1C(=O)C1CCC1 (stereo not given) the results were Sm TGR block 0.0% and FMDV inh -16.5%.
`COc1ccc(-c2nnc(SCc3ccccc3F)o2)cc1OC` gave Sm TGR block 11.7%, FMDV inh 0.0%, Shiga toxin inh 52.3* and Cycloheximide cs 21.3.
Screening O=c1[nH]c2ccc(NC(=S)Nc3ccc(Cl)cc3)cc2[nH]1 returned Sm TGR block -14.0%, FMDV inh -2.2%, Shiga toxin inh -2.1 and Cycloheximide cs -3.6.
For CC(=O)c1ccccc1OCCCN1CCCCC1 the results were Sm TGR block 31.6µM*, FMDV inh -1.8%, Shiga toxin inh 12.4 and Cycloheximide cs 17.1.
Screening CC(C)c1ccc(/C=C(\c2nc3ccccc3[nH]2)S(=O)(=O)c2ccccc2)cc1 returned Sm TGR block -0.7%, FMDV inh 10µM*, Shiga toxin inh 23.4 and Cycloheximide cs 17.5*.
Screening COc1ccc(/C(N)=N/OC(=O)c2cc(-c3ccccc3)nc3ccccc23)cc1 returned Sm TGR block -1.3%, FMDV inh -6.1%, Shiga toxin inh -24.4 and Cycloheximide cs -0.4.
`c1ccc2c(c1)Cc1cc3ccccc3nc1-2` gave Sm TGR block 9.3%, FMDV inh 8.2%, Shiga toxin inh 62.1* and Cycloheximide cs 25.8*.
Screening Cn1cc(C(=O)Nc2ccc3c(c2)CCC3)cn1 returned Sm TGR block 4.6%, FMDV inh 33.7%, Shiga toxin inh 74.7* and Cycloheximide cs 56.1*.
Cc1ccc(-c2nc(CSCC(=O)N3CCN(c4ccccn4)CC3)c(C)o2)cc1 was read as Sm TGR block inconclusive, FMDV inh inconclusive, Shiga toxin inh -4.6 and Cycloheximide cs 18.2.
CCc1c(C)[nH]n(-c2nc(-c3ccccc3)cs2)c1=O was read as Sm TGR block 3.3%, FMDV inh 29.7%, Shiga toxin inh 0.8 and Cycloheximide cs 10.3.
Screening CCOC(=O)N1CCN(C(=O)COC(=O)c2ccc(O)cc2O)CC1 returned Sm TGR block -2.5%, FMDV inh -0.2%, Shiga toxin inh -3.1 and Cycloheximide cs -0.6.
Screening COC(=O)c1cc2sccc2n1Cc1ccc(F)cc1Cl returned Sm TGR block -6.9% and FMDV inh -21.2%.
`CC(=O)NC1CCCN(O)C(=O)/C=C(\C)CCOC(=O)C(NC(C)=O)CCCN(O)C(=O)/C=C(\C)CCOC(=O)C(NC(C)=O)CCCN(O)C(=O)/C=C(\C)CCOC1=O` (stereo not given) gave Sm TGR block inconclusive, FMDV inh 20µM*, Shiga toxin inh 15.8 and Cycloheximide cs -2.5.
Screening Cc1cc(N2CCCC2)ccc1/C=C1/C(=O)N(C)C(=S)N1C returned Sm TGR block -21.8%, FMDV inh -2.2%, Shiga toxin inh 16.2 and Cycloheximide cs 6.9.
For Cc1ccc(NC(=O)c2c(C)oc3ncnc(N4CCCCC4)c23)c(C)c1 the results were Sm TGR block 0.1% and FMDV inh -22.0%.
For COc1cccc(-c2cc3c(c(OC)c2)OCCN(Cc2cccn2-c2ccccn2)C3)c1 the results were FMDV inh 1.3%.
Screening N#C/C(=C/c1ccc(N2CCCCCC2)o1)c1cccc(F)c1 returned Sm TGR block inconclusive, FMDV inh -46.5%, Shiga toxin inh 4.1 and Cycloheximide cs 13.8.
`CC(=O)CSc1ccc(-c2nc3ccccc3[nH]2)cn1` gave Sm TGR block -6.9%, FMDV inh -76.3% and Cycloheximide cs 15.7*.
For Cc1cccc(N2CCn3c2nc2c3c(=O)n(CCCc3ccccc3)c(=O)n2C)c1 the results were Sm TGR block -16.0% and FMDV inh -5.3%.
`COc1ccc(CCNC(=O)c2cnc3n(c2=O)CCS3)cc1OC` gave Sm TGR block -0.7%, FMDV inh 13.6%, Shiga toxin inh -2.8 and Cycloheximide cs 2.0.
Cc1oc(-c2ccccc2F)nc1CS(=O)(=O)CC(=O)NCc1ccco1 was read as Sm TGR block 22.4µM*, FMDV inh -22.2%, Shiga toxin inh -5.2 and Cycloheximide cs -2.2.
CN(C)CCN(C(=O)c1ccc2ccccc2c1)c1nc2ccc(Br)cc2s1 was read as Sm TGR block -12.4%, FMDV inh -1.4%, Shiga toxin inh 44.0 and Cycloheximide cs 16.4*.
For Cc1cccc(C(=O)Nc2cc3c(cc2N2CCCCC2)n(C)c(=O)n3C)c1 the results were Sm TGR block -11.5% and FMDV inh 0.0%.
